KCNQ2 inh: inhibitors of rat KCNQ2 potassium channel. actives 1.1% (n = 310,000). B-score at 10 µM. CHO-K1 KCNQ2, FluxOR thallium flux, 20 min; active compounds read low. O88943;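 active means fluorescence ratio B-score at most minus 3 library SDs, with starting brightness B-score within 2 library SDs, cut at about -5.5 in these data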
KCNQ2 pot: KCNQ2 (rat) channel potentiation; O88943; CHO-K1 KCNQ2, FluxOR thallium flux fluorescence; active compounds read high; B-score at 10 µM; actives 0.54% (n = 310,000);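 active means fluorescence ratio B-score at least 3 SD of library B-scores, with initial fluorescence B-score within 3 of them, cut at about 5.3 in these data; same plate scores as AID 2156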;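 further: B-score of peak minus minimum over baseline fluorescence ratio after K+ and Tl+ stimulus; positive B-score means potentiation of KCNQ2 with more thallium influx and brighter signal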
Kir21 conf inh: confirmation of mouse Kir2.1 potassium channel inhibitors; AID 2032; Kir2.1-expressing cells, FluxOR thallium flux fluorescence; active compounds read low; Tl flux remaining, % of negative control (active compounds read low), % at 10 µM; actives 41% (n = 2,300); shares compounds with KCNQ2 pot;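 active means Primary-screen hit whose thallium flux fell at least 3 control SD below untreated wells in both duplicates, with normal baseline fluorescence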;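 further: 0% = blank wells without stimulus and 100% = stimulated no-compound controls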
HEK293 Tl flux: parental HEK293 activity in Kir2.1 inhibitor counter-screen; actives 19% (n = 2,300); parental HEK293 cells, FluxOR thallium flux fluorescence; 0% = unstimulated blank wells; AID 2105; FluxOR signal as % of negative control (100 = no effect), % at 10 µM; shares compounds with KCNQ2 pot;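 active means dye signal at least 3 control SD above or below untreated wells in both duplicates, raw fluorescence within 3, either direction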;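 further: percent is based on the flux ratio of peak minus minimum fluorescence over baseline F0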
CHO-K1 ctr: counter-screen for KCNQ2 potentiators: effect in parental CHO-K1 cells; shares compounds with KCNQ2 pot; FluxOR thallium flux fluorescence; zero = vehicle mean+3SD, 100% = vehicle-minus-blank window; activity increase over 3SD of controls, % at 10 µM; actives 43% (n = 1,200); AID 2282;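 active means signal rise of at least 3 SD above the untreated control mean, in both duplicate wells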;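 further: counter screen of KCNQ2 potentiator hits so any rise reflects channel-independent effects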
KCNQ1 pot spec: human KCNQ1 counter-target activity of KCNQ2 potentiators. shares compounds with KCNQ2 pot. CHO KCNQ1 stable, FluxOR thallium flux fluorescence; beyond 3SD, as % of vehicle-control signal. activation over 3SD threshold, % at 10 µM. actives 28% (n = 1,200);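 active means fluorescence ratio rise of at least 3 SD of vehicle wells above their mean, in both replicate wells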;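 further: 0% = vehicle mean plus 3 SD and 100% = vehicle minus unstimulated blank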
Target sequence (P51787 whole entry, looked up): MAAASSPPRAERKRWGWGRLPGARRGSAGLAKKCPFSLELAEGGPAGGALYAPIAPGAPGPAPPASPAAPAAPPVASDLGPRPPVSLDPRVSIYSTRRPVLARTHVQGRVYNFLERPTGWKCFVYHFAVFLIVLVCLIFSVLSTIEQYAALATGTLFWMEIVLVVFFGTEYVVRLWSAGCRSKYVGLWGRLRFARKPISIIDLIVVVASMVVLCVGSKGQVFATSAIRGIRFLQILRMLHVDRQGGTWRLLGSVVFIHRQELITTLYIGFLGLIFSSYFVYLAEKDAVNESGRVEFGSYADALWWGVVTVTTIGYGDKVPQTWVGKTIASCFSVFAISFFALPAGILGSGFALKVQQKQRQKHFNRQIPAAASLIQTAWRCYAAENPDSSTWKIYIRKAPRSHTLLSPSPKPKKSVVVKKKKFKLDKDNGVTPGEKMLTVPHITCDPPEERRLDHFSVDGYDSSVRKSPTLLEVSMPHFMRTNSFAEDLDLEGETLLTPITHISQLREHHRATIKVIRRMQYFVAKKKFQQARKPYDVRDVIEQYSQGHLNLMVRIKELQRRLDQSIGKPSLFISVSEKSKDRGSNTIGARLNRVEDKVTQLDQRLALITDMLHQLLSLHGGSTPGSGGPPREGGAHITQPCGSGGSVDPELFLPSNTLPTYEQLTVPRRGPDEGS
KCNQ2 pot confirm: rat KCNQ2 channel potentiator confirmation; shares compounds with KCNQ2 pot; CHO-KCNQ2 cells, FluxOR thallium flux fluorescence; AID 2287; actives 68% (n = 1,200); potentiation, less the hit threshold, % at 10 µM;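 active means fluorescence ratio rising 3 SD or more over the vehicle control mean in both replicates, plus primary screen hit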;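 further: peak minus minimum thallium fluorescence divided by baseline after K/Tl stimulus; 0% = vehicle mean plus 3 SD and 100% = vehicle minus unstimulated blank difference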
Kir2-1 sel: mouse Kir2.1 off-target activity of KCNQ2 potentiators | AID 2345 | HEK293 Kir2.1, FluxOR thallium flux fluorescence | shares compounds with KCNQ2 pot | activity over 3SD threshold, % at 10 µM | actives 2% (n = 1,200);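 active means fluorescence ratio rise of at least 3 SD above the vehicle-control mean, seen in both replicates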;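 further: 0% = vehicle mean plus 3 SD and 100% = vehicle minus no-stimulus blank window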
KCNQ2 W236L MoA: rat KCNQ2 W236L mutant potentiation by KCNQ2 potentiators; CHO KCNQ2-W236L, automated patch clamp current; AID 2558; shares compounds with KCNQ2 pot; actives 10% (n = 940); current increase over 3SD of negative controls (%), active compounds read high, % at 25 µM;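 active means current increase at least 3 SD of the untreated controls above them in both duplicate recordings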
Active calls of the source: *; i = inactive; / = not tested or not shown. Shown are actives, neighbours in structure and some others; about 1.6% of the full set was active somewhere.

SMILES	KCNQ2 inh	KCNQ2 pot	Kir21 conf inh	HEK293 Tl flux	others
O=C(c1cc(=O)[nH]c2ccccc12)N(Cc1nnc(-c2ccccc2Cl)o1)C1CC1	i	1	/	/
Cc1ccc2nc3c(c(N)c2c1)CCN3C	i	0.24	/	/
Cn1c(NCc2cc(Br)ccc2O)nc2ccccc21	i	0.81	/	/
O=c1[nH]c2ccccc2cc1CN(Cc1ccco1)S(=O)(=O)c1ccccc1	i	/	/	/
O=C1CC(N2CCN(Cc3ccc(Cl)cc3)CC2)C(=O)N1CCc1ccccc1 (stereo not drawn)	i	5.8*	i	i	CHO-K1 ctr=-9;KCNQ1 pot spec=-22;KCNQ2 pot confirm=22*;Kir2-1 sel=-53;KCNQ2 W236L MoA=i
Cc1ccc2c(c1)CCCN2C(=O)CSc1ccccc1	i	/	/	/
COc1ccc(C(C)(C)C)cc1NC(=O)c1cccc(S(=O)(=O)N2CCN(C(C)=O)CC2)c1	i	2.5	/	/
CCN(CCNCC(O)COc1ccccc1C(C)C)c1cccc(C)c1 (stereo not drawn)	i	/	33%*	i
COc1ccc(NC(=O)CN(C)C(=O)c2ccc3[nH]c4c(c3c2)CC(C)CC4)cc1 (stereo not drawn)	i	/	/	/
CSc1ncccc1C(=O)Nc1ccc(F)c(F)c1F	i	0.95	/	/
CCN(c1nc(N)c(C(=O)N=C(N)N)nc1Cl)C(C)C	i	5.3*	42%*	i	CHO-K1 ctr=9.8*;KCNQ1 pot spec=-9;KCNQ2 pot confirm=-2;Kir2-1 sel=-94;KCNQ2 W236L MoA=i
C=CCNC(=S)Nc1sc2c(c1C(=O)OCC)CC(C(C)C)OC2 (stereo not drawn)	i	8.8*	i	197%*	CHO-K1 ctr=22*;KCNQ1 pot spec=84*;KCNQ2 pot confirm=14*;Kir2-1 sel=-31;KCNQ2 W236L MoA=i
CN(Cc1ccccc1)CC1CCCN(CCc2ccccc2F)C1 (stereo not drawn)	i	/	/	/
CC(C(=O)OCC(=O)c1cccc([N+](=O)[O-])c1)N1C(=O)C2C3C=CC(C3)C2C1=O (stereo not drawn)	i	0.12	/	/
CC(C)(C)C1=NN(C(=O)c2ccccc2)C(O)(C(C)(C)C)C1 (stereo not drawn)	i	/	/	/
Cc1ccc(-n2nnnc2C(Cl)c2nnnn2-c2ccc(C)cc2)cc1	i	/	39%*	i
Cc1sc2ncnc(N3CCC(C(=O)N(C)CC(=O)Nc4ccc(Cl)c(C(F)(F)F)c4)CC3)c2c1C	i	/	/	/
O=C(COc1ccccc1)NNC(=O)COc1ccc([N+](=O)[O-])cc1	i	1.2	/	/
O=C(CC1CCC1)Nc1cccc2c([N+](=O)[O-])cccc12	i	9.6*	i	i	CHO-K1 ctr=-1;KCNQ1 pot spec=56*;KCNQ2 pot confirm=35*;Kir2-1 sel=-39;KCNQ2 W236L MoA=i
CC(C)CN(C(=O)c1ccco1)C1CCS(=O)(=O)C1 (stereo not drawn)	i	0.52	/	/
Cc1cccc(OCC(O)CN2CCNCC2)c1 (stereo not drawn)	i	0.24	/	/
NC(=Nc1ccccc1)Nc1ccccc1	i	5.8*	i	i	CHO-K1 ctr=8.7*;KCNQ1 pot spec=-6;KCNQ2 pot confirm=20*;Kir2-1 sel=-23;KCNQ2 W236L MoA=i
O=c1oc2cc(O)ccc2c2c1CCCC2	i	0.87	i	i
COc1ccccc1NC(=O)/C(C#N)=C/c1cccn1C	i	/	/	/
Cc1cc(NC(=O)CSCC(=O)N(C)Cc2ccc(Cl)cc2Cl)no1	i	2.3	/	/
SMILES	KCNQ2 inh	KCNQ2 pot	Kir21 conf inh	HEK293 Tl flux	others
O=C1c2nccnc2C(=O)N1c1ccc(F)cc1	i	/	/	/
COc1ccc(NC(=O)CSc2ccc3nnc(-c4cccnc4)n3n2)cc1OC	i	/	/	/
CCCC(=O)Nc1sc(-c2ccccc2)c(-c2ccccc2)c1C(=O)O	i	1.4	/	/
Cn1c(-c2cccc(Br)c2)cnc1NCc1ccccc1O	i	5.6*	75%*	i	CHO-K1 ctr=2.7*;KCNQ1 pot spec=8.7*;KCNQ2 pot confirm=-13;Kir2-1 sel=-59
CCN(CC)CC(=O)Nc1sc(C)cc1C(=O)c1ccccc1	i	/	/	/
COCCCn1c2nc3ccccc3nc2c2c(=O)n(CC3CCCO3)cnc21 (stereo not drawn)	i	0.02	/	/
CCc1ccc(C(C)NC(=S)NC2CCCCC2)cc1 (stereo not drawn)	i	20*	i	i	CHO-K1 ctr=15*;KCNQ1 pot spec=7.8*;KCNQ2 pot confirm=72*;Kir2-1 sel=-50;KCNQ2 W236L MoA=i
O=S(=O)(c1ccc(Cl)cc1)N1CCCC1c1nc(-c2ccc(Cl)cc2)no1 (stereo not drawn)	i	/	/	/
C/C(=N\N=C(/N)c1nonc1N)c1ccc2c(c1)OCO2	i	/	/	/
Cn1c(CNC(=O)c2ccc(F)cc2)cc2ccccc21	i	6.5*	i	i	CHO-K1 ctr=0;KCNQ1 pot spec=78*;KCNQ2 pot confirm=0;Kir2-1 sel=-27;KCNQ2 W236L MoA=i
CCc1cc(C(=O)O)c(NC(=O)C(c2ccccc2)c2ccccc2)s1	i	1.3	/	/
COc1ccccc1/C=N/NC(=O)CC(=O)NCCc1ccccc1	i	/	/	/
O=C(NC(=S)Nc1ccc(N2CCCCC2)cc1)c1cccs1	i	5.8*	i	126%*	CHO-K1 ctr=-8;KCNQ1 pot spec=-10;KCNQ2 pot confirm=3.0*;Kir2-1 sel=-38;KCNQ2 W236L MoA=i
Brc1ccc(CSc2nnc(-c3ccccn3)n2Cc2ccco2)cc1	i	/	/	/
O=C(COc1cc2oc(=O)c3c(c2cc1Cl)CCC3)NCC(O)c1ccccc1 (stereo not drawn)	i	/	/	/
Cn1cc(/C=C(\NC(=O)c2ccccc2)C(=O)N2CCOCC2)c2ccccc21	i	/	/	/
COc1ccc(C(=O)NC(=S)N(Cc2ccccc2)Cc2ccccc2)cc1	i	19*	i	199%*	CHO-K1 ctr=136*;KCNQ1 pot spec=-6;KCNQ2 pot confirm=-1;Kir2-1 sel=-28;KCNQ2 W236L MoA=i
CCc1ccc(OCC(=O)NC2CCCCC2)c(Br)c1	i	23*	i	i	CHO-K1 ctr=138*;KCNQ1 pot spec=-16;KCNQ2 pot confirm=72*;Kir2-1 sel=-44;KCNQ2 W236L MoA=i
O=C(N/N=C/c1cccc(OC(=O)c2cccc(Br)c2)c1)c1ccncc1	i	0.34	/	/
CC1CCN(S(=O)(=O)c2ccc3c(c2)N(CC(=O)N(C)Cc2ccco2)C(=O)CO3)CC1	i	0.11	/	/
Cc1ccc(NC(=O)CCOc2ccccc2)c(C)c1	i	6*	i	i	CHO-K1 ctr=-6;KCNQ1 pot spec=49*;KCNQ2 pot confirm=5.5*;Kir2-1 sel=-22;KCNQ2 W236L MoA=i
CCCN(Cc1ccccc1)C(=S)NC(=O)c1ccccc1[N+](=O)[O-]	i	13*	i	450%*	CHO-K1 ctr=5.8*;KCNQ1 pot spec=-22;KCNQ2 pot confirm=60*;Kir2-1 sel=-17;KCNQ2 W236L MoA=i

From PubChem BioAssay
